Source: PubChem
Mtb FBA inh: Mtb FBA enzyme inhibitors, primary screen, biochemical, fluorescence, strain H37Rv. purified M. tuberculosis FBA, fluorescence read-out. Fructose-bisphosphate aldolase (Mycobacterium tuberculosis (strain ATCC 25618 / H37Rv)), …. AID 588726, 2011. 360,000 tested, 2.3% active. inhibition, % at 1 µM; in the data active means inhibition above about 27%;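 further: 0% = vehicle and 100% = reference inhibitor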
Mtb bLac sens: beta-lactam sensitization of Mtb H37Rv, H37Rv. AID 434955, 2010. M. tuberculosis H37Rv growth with meropenem, percent inhibition. 330,000 tested, 0.27% active. inhibition, % at 25 µM;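 further: growth measured after seven days incubation then overnight dye step; 0% = bacteria only wells and 100% = bacteria with antibiotic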
GDH-TPI counter-1: GDH-TPI coupling enzyme inhibitors, primary screen, artefact control for M. tuberculosis FBA inhibitor project, biochemical, absorbance, full deck. GDH-TPI coupled enzyme counterscreen, NADH absorbance. inhibition, % at 4.8 µM. 360,000 tested, 1.2% active. AID 588335, 2011; in the data active means inhibition above about 30%;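 further: 0% = DMSO wells and 100% = wells lacking the enzyme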
UGM FP inh: M. tuberculosis UGM enzyme inhibitors, primary screen, biochemical, fluorescence polarization, single point | UDP-galactopyranose mutase (Mycobacterium tuberculosis (strain ATCC 25618 / H37Rv)), … | purified UGM, fluorescence polarization probe displacement | inhibition, % at 10 µM | 320,000 tested, 0.06% active; in the data active means inhibition above about 10%, passing the limit was not always enough
Rv3671c inh: Rv3671c serine protease inhibitors, primary screen, biochemical, fluorescence polarization, M. tuberculosis H37Rv | AID 2606, 2010 | inhibition, % at 5.96 µM | 320,000 tested, 0.048% active; in the data active means inhibition above about 38%;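 further: extracellular domain of Rv3671c used as enzyme; 0% = enzyme with DMSO and 100% = no enzyme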
Target sequence (P9WHR9 whole entry, looked up, the tested form may be a part): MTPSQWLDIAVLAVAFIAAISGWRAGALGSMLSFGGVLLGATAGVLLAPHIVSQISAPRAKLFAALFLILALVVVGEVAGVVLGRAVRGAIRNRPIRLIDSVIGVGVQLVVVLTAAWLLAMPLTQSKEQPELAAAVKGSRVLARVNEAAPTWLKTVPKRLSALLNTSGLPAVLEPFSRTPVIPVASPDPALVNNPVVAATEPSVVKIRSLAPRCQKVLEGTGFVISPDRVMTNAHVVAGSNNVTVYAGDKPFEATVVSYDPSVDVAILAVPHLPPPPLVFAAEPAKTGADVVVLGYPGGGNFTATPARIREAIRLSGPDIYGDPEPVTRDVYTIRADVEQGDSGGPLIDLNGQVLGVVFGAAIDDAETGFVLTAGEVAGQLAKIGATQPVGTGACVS
RecA intein inh: Mtb RecA intein splicing inhibitors, primary screen, biochemical, fluorescence, HTS; 290,000 tested, 0.75% active; inhibition, % (test concentration not listed); cell-free RecA intein splicing; in the data active means inhibition above about 30%;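 further: 0% = vehicle wells and 100% = reference inhibitor control wells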
Mtb FBA confirm: M. tuberculosis aldolase blockers, biochemical, fluorescence, strain H37Rv, confirmation | shares compounds with Mtb FBA inh | purified M. tuberculosis FBA, fluorescence read-out | inhibition, % at 1 µM | 5,600 tested, 78% active | AID 651616, 2012; in the data active means inhibition above about 27%;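 further: 0% = vehicle wells and 100% = reference inhibitor wells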
GDH-TPI counter-2: GDH-TPI coupling enzyme inhibitors, artefact control for M. tuberculosis FBA inhibitor project, biochemical, fluorescence, high throughput | AID 652141, 2013 | GDH-TPI coupled enzyme counterscreen | shares compounds with Mtb FBA inh | 5,600 tested, 81% active | inhibition, % at 1 µM; in the data active means inhibition above about 10%
GDH-TPI DR: GDH-TPI coupling enzyme inhibitors, dose response, artefact control for M. tuberculosis FBA inhibitor project, biochemical, fluorescence, IC50; AID 652145, 2013; IC50, µM; 170 tested, 79% active; GDH-TPI coupled enzyme assay, artifact counterscreen; shares compounds with Mtb FBA inh
* marks the source's active call; other numbers are inactive results; · = no result given; + = active, no number. In the library only some 4% were active in any assay of this set; here they are far more common. Unless noted, how the calls were made is not given here.

SMILES	Mtb FBA inh	Mtb bLac sens	GDH-TPI counter-1	UGM FP inh	Rv3671c inh	RecA intein inh	Mtb FBA confirm	GDH-TPI counter-2	others
C=COCCCNc1ncnc2sc(-c3ccccc3)cc12	38*	47	13	1	-18	5	51*	40*
NS(=O)(=O)OCC(Cc1ccccc1)N1C(=O)c2ccccc2C1=O (configuration not stated)	0	-7	6	-2	0	1	·	·
Nc1nnc(/C=C/c2ccccc2Cl)s1	28*	64	6	2	1	-1	15	0	GDH-TPI DR=3.9*
O=C(CSc1nc2[nH]c(=O)cc(O)c2s1)Nc1cccc(Br)c1	-5	-13	16	4	-3	·	·	·
O=C1c2ccccc2C(=O)N1CCc1ccccn1	3	-16	1	-4	1	0	·	·
COCCCNC(=S)NNC(=O)c1ccc2c(c1)OCO2	0	-4	-6	0	-6	-1	·	·
COc1cccc(CN(C)CCCn2cnc(C(=O)Nc3ccc(C)c(C)c3)n2)c1	-2	·	8	·	·	·	·	·
Cc1ccc2nc(N3CCN(c4cccc(C)c4C)CC3)c3nnnn3c2c1	-1	-8	0	-1	-8	2	·	·
Cc1nc2ccccn2c1C(=O)N/N=C/c1ccccc1	-2	-3	15	-2	2	-4	·	·
COc1ccc(CCC(=O)Nc2c(-c3ccc(N(C)C)cc3)[nH][nH]c2=O)cc1	2	·	·	·	·	·	·	·
Cc1cc2oc(=O)cc(CN3CCCCC3C)c2cc1C (configuration not stated)	2	6	11	0	-7	0	·	·
N#Cc1c(N(CCO)CCO)nc(N)c2c(N)nc3c(c12)CC(=O)N3CC1CCCO1 (configuration not stated)	37*	-9	20	-2	-2	-44	171*	152*
COC(=O)c1c(-c2ccccc2)nn(-c2ccccc2)c1C(=O)OC	4	2	-4	0	4	-2	·	·
O=C(CCCCCN1C(=O)c2cccc3cccc(c23)C1=O)NC1CCS(=O)(=O)C1 (configuration not stated)	39*	-6	11	2	1	0	134*	117*
CCOc1ccc(-c2nc(C#N)c(NC3CC3)o2)cc1	96*	-6	8	0	-8	2	-3	-7
CCC(C)Sc1cc(-c2nc3ccccn3c2NC2CCCCC2)ccc1OC (configuration not stated)	34*	100	12	2	10	14	87*	78*
NC(=Nc1ccccc1)NC(=O)c1nc(Cl)c(N)nc1N	23	5	22	0	3	-4	·	·
Cc1[nH]nc2c1C(c1ccc(F)cc1)C(C#N)=C(N)O2 (configuration not stated)	5	1	-5	2	-4	·	·	·
CC(C)(C)c1cc(=O)n2c(C#N)c(C#N)nc2[nH]1	80*	-4	12	0	-6	-4	47*	40*
CC(=O)Nc1ccc(NC(=O)CC(NC(=O)c2ccccc2)c2ccccc2)cc1 (configuration not stated)	-1	1	7	0	-8	-1	·	·
COc1ccc2nc3oc(C(=O)N4CCC5(CC4)OCCO5)cc3cc2c1	50*	4	13	1	4	1	187*	156*
CCOC(=O)C1=C(COC(=O)C2CC(=O)N(c3ccc(C)cc3)C2)NC(=O)NC1C (configuration not stated)	65*	-4	4	-1	-3	0	138*	89*
O=C(NCC1CC1)c1ccc(-c2cn[nH]c2)c2ccoc12	27*	·	6	·	·	·	43*	31*
O=C(O)c1cccc2c1Cc1cc(Cl)ccc1-2	-2	·	4	·	·	·	·	·
CCOC(=O)c1cn2nc(Oc3ccc(C#N)cc3)ccc2n1	96*	-7	7	2	4	1	3	-1
SMILES	Mtb FBA inh	Mtb bLac sens	GDH-TPI counter-1	UGM FP inh	Rv3671c inh	RecA intein inh	Mtb FBA confirm	GDH-TPI counter-2	others
COc1cc(Cn2c3ccc(NC(=O)CCc4ccc(O)cc4)cc3c(=O)n2C)ccc1F	111*	·	9	·	·	·	169*	125*
O=c1c(-c2ccc(Cl)cc2)coc2c(CN3CCCCC3)c(O)ccc12	27*	-7	12	3	-3	0	2	0
CC(=O)c1ccc(-c2ccc(C(=O)N(C)Cc3nc4ccccc4c(=O)[nH]3)o2)cc1	89*	3	17	-2	-7	·	4	-4
CC(=O)c1ccc(NC(=S)NC(=O)/C=C/c2ccccc2)cc1	0	4	3	-1	1	-2	·	·
O=C(Cc1ccccc1F)Nc1ccc(S(=O)(=O)N2CCCC2)cc1	1	-13	-3	-1	-11	·	·	·
O=C(OCC(=O)N1CCN(C(=O)c2ccco2)CC1)c1ccc(Cl)nc1	-1	0	-11	0	13	·	·	·
Cc1[nH]c(=O)c(C#N)c(C)c1CCC(=O)NCc1cccc(C(F)(F)F)c1	2	3	12	-4	3	-4	·	·
C[C@@H]1CN(S(=O)C(C)(C)C)[C@H](CCO)/C1=C\CCO (some centres not stated)	-2	·	3	·	·	·	·	·
COc1ccc(CNC(=O)COc2cc3c(c4oc(=O)cc(C)c24)CCC(C)(C)O3)cc1	43*	2	22	5	-10	-2	+	171*
CCC(=O)NC(=S)Nc1ccc2oc(-c3ccc(OC)cc3)nc2c1	-2	-3	2	2	-1	4	·	·
COc1ccc(-c2cc(C(F)F)n3ncc(C(=O)NCC4CCCO4)c3n2)cc1 (configuration not stated)	29*	16	26	4	-2	-23	96*	76*
O=C(NCCc1ccccc1)C1CC(=O)N(c2ccc3c(c2)OCCO3)C1 (configuration not stated)	28*	-9	-2	0	-4	-6	38*	21*
O=C(Nc1nnc(-c2ccncc2)s1)C1CCCO1 (configuration not stated)	82*	-4	26	0	-1	2	15	-6	GDH-TPI DR=2*
COC(=O)c1ccc(N=NN2CCOCC2)cc1	0	4	15	3	-11	4	·	·
CCC1(c2ccc(F)cc2)NC(=O)N(CC(=O)N2CC(=O)Nc3ccccc32)C1=O (configuration not stated)	29*	-8	6	-1	3	0	163*	116*
Cc1cccc(-n2nc(C)c3c(C(=O)O)cc(-c4cccs4)nc32)c1	62*	37	18	4	2	1	149*	135*
Cn1c2ccccc2c(=O)c2ccc(NCc3ccc4c(c3)OCO4)cc21	88*	·	15	·	·	·	175*	110*
